The source made the active and inactive calls. How the calls were made is not given here.

For the first test, the system named is Botulinum neurotoxin type F light chain protease (Clostridium botulinum). The test can be described thus: Clostridium botulinum type F light chain protease inhibitors, microsphere substrate cleavage, validation (AID 588459). Particulars: multiplex microsphere protease substrate cleavage assay, flow cytometry; at 10 µM; stronger effect = higher value.
As to `O=C(CNC(=O)OCc1ccccc1)NC1CCCCCC1`, the inhibition was -1% (inactive).
Still for that read-out and setting: to `COc1ccc(OC)c(-n2c(Cn3c(-c4ccccn4)nc4ccccc43)n[nH]c2=S)c1` belongs -3.4% (inactive); to `O=C1CCCN1C(=O)CCC(=O)N1CCCC1=O`, -1.4% (inactive).
Still for that read-out and setting: in the case of `COc1cc(C(=O)NCCc2c[nH]c3ccccc23)ccc1OCc1c(C)noc1C` it was 3.6% (inactive).
Still for that read-out and setting: in the case of `O=C1C=CC(=O)C(C2=C3C(=O)N(CCc4ccccc4)CC(=O)N3CCC2)=C1` it was 1.8% (inactive); in that of `CCCCNc1cc(C(=O)O)cc(S(N)(=O)=O)c1Oc1ccccc1`, 2.6% (inactive); in that of `c1cc2c(cc1C1CCCCC1)c1c3n2CCN=C3CCC1`, 0.7% (inactive).

The next test deals with Botulinum neurotoxin type A (Clostridium botulinum) (UniProt P0DPI0). The test can be described thus: BoNT/A light chain protease inhibitors, biochemical, multiplex microsphere flow cytometry, validation set (AID 588460). The following applies: at 10 µM, stronger effect = higher value.
Botulinum neurotoxin type A (Clostridium botulinum), sequence (P0DPI0 whole entry, looked up): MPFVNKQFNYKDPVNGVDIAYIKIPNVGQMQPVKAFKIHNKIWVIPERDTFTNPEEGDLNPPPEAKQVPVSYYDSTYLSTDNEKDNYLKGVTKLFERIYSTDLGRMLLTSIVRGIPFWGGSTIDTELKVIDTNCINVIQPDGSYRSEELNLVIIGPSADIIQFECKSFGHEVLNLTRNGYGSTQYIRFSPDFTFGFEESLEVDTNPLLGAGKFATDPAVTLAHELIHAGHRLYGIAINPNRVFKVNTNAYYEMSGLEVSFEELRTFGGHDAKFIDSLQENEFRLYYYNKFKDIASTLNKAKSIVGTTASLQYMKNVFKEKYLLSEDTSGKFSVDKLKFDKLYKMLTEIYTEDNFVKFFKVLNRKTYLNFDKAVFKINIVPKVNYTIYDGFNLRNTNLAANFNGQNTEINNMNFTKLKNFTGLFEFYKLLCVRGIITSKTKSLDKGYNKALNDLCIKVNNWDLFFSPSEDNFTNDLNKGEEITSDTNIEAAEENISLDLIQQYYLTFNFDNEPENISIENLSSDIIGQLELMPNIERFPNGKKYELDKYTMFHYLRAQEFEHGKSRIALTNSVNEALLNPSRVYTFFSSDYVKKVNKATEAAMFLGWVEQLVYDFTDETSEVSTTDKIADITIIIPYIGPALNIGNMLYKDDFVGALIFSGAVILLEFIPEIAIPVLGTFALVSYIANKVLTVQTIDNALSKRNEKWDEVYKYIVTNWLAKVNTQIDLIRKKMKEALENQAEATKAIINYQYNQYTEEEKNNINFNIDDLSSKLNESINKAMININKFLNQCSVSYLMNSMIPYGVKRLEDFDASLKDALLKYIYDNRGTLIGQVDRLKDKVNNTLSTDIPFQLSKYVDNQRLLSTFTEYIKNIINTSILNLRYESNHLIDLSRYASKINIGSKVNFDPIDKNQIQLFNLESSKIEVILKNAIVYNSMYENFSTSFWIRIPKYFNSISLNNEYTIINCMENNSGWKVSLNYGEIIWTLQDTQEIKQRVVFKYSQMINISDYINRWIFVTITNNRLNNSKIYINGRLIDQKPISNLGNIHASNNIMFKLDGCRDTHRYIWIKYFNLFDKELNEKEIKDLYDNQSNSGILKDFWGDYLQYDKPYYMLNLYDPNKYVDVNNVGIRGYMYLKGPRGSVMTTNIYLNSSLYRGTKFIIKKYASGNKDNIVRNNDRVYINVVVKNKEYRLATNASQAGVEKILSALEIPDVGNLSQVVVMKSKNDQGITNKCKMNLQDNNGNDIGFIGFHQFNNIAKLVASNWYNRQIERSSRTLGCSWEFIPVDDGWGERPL
For `C[C@@H]1C[C@H]2[C@@H]3CCC4=CC(=O)C=C[C@]4(C)[C@@]3(F)[C@@H](O)C[C@]2(C)[C@@]1(O)C(=O)COP(=O)(O)O`, the inhibition was 0.2% (inactive).
In the case of `CC1(C)CC(=O)C2=C(C1)c1c(ccc3ccccc13)NC2c1ccco1` (centres undefined), the inhibition was 1.1% (inactive).
Same read-out and setting: to `CN1CCc2cccc3c2[C@H]1Cc1ccc(O)c(O)c1-3` belongs -6.5% (inactive); to `CCN(CC)C(=O)c1sc(NC(=O)c2c(OC)cccc2OC)c(C#N)c1C`, 2.1% (inactive).
Same read-out and setting: to `COc1ccc(C(=O)/C=C/c2ccc(OC(=O)c3cc(OC)c(OC)c(OC)c3)cc2)cc1` belongs 0.3% (inactive).
Still for that read-out and setting: to `O=C(Oc1ccccc1)Oc1ccc2c(c1)oc(=O)c1ccccc12` belongs -0.4% (inactive); to `COc1ccc(OC)c(NC2=C(Cl)C(=O)N(Cc3ccccc3)C2=O)c1`, -2.2% (inactive).
Consider `CC(C(=O)O)c1cccc(C(=O)c2ccccc2)c1` (centres undefined), for which the inhibition was -1.5% (inactive).
As for `CN(C)CCC(c1ccc(Cl)cc1)c1ccccn1` (centres undefined), the inhibition was -0.2% (inactive).
Still for that read-out and setting: to `O=C1CC[C@@H](CN(Cc2ccccc2)Cc2cn[nH]c2-c2cc3ccccc3o2)N1` belongs 1.2% (inactive).
Same read-out and setting: to `O=C1CC2(CCCC2)CC(=O)N1CCCCN1CCN(c2ncccn2)CC1` belongs 0.2% (inactive).
The same measure, in the same setting: in the case of `CC[C@H](C)C(=O)O[C@H]1C[C@@H](C)C=C2C=C[C@H](C)[C@H](CC[C@@H]3C[C@@H](O)CC(=O)O3)[C@H]21` it was 0.7% (inactive); in that of `COc1ccc(C(=O)C2CCCCC2=O)cc1` (centres undefined), 0.2% (inactive).
Take `CC(=O)N(CCC1(C(C)C)CCOC(C)(C)C1)Cc1ccco1` (centres undefined): the inhibition is -1.4% (inactive).
For the compound `Cc1[nH]nc(-c2ccc(O)cc2O)c1Oc1ccccc1`, the inhibition was -0.4% (inactive).
With `CC(C)CN1CCN(Cc2ccc(C#CC(C)(C)O)cc2)CC1CCO` (centres undefined), the inhibition was -1.1% (inactive).
The same measure, in the same setting: to `O=C(c1ccc(Cl)cc1)C1CCCN(Cc2ccc(Oc3ncccn3)cc2)C1` (centres undefined) belongs -1.2% (inactive).
The same measure, in the same setting: in the case of `CN(C(=O)C(Cl)Cl)c1ccc(OC(=O)c2ccco2)cc1` it was 0.7% (inactive).
In the case of `CCOC(=O)Cc1c(C)nc(N)[nH]c1=O`, the inhibition is 0.8% (inactive).
Same read-out and setting: to `CCCC(=O)Nc1ccc(OCC(O)CNC(C)C)c(C(C)=O)c1` (centres undefined) belongs 1.1% (inactive); to `O=C(CNC(=O)OCc1ccccc1)NC1CCCCCC1`, -1.8% (inactive); to `CC(C)(C)c1ccc(C(O)CCCN2CCC(C(O)(c3ccccc3)c3ccccc3)CC2)cc1` (centres undefined), -2.5% (inactive).
Still for that read-out and setting: in the case of `CN(C)CCCN1c2ccccc2CCc2ccc(Cl)cc21` it was -0.7% (inactive); in that of `CN1CCc2cccc3c2[C@@H]1Cc1ccc(O)c(O)c1-3`, -6.6% (inactive); in that of `CCc1cccc2c1NC1(CCCC1)CC2C` (centres undefined), -1.3% (inactive).
Consider `CC(C)NCC(O)COc1ccc(CC(N)=O)cc1` (centres undefined), for which the inhibition was -1.9% (inactive).
On the same count and under the same terms, to `COc1ccc(OC)c(-n2c(Cn3c(-c4ccccn4)nc4ccccc43)n[nH]c2=S)c1` belongs -0.4% (inactive).
Same read-out and setting: in the case of `O=C1CCCN1C(=O)CCC(=O)N1CCCC1=O` it was 0.3% (inactive).
The same measure, in the same setting: to `COc1cc(C(=O)NCCc2c[nH]c3ccccc23)ccc1OCc1c(C)noc1C` belongs -1.7% (inactive); to `O=C1C=CC(=O)C(C2=C3C(=O)N(CCc4ccccc4)CC(=O)N3CCC2)=C1`, -0.3% (inactive); to `CCCCNc1cc(C(=O)O)cc(S(N)(=O)=O)c1Oc1ccccc1`, 1.7% (inactive).
As to `c1cc2c(cc1C1CCCCC1)c1c3n2CCN=C3CCC1`, the inhibition is -0.3% (inactive).
